# Source: the supplement of paper PMC6658780
# Where a name gives a salt, the structure may show the parent alone. ± gives the standard deviation of the averaged measurements.
# Key:
# [1] = test system: Klebsiella pneumoniae KPC-119; experiment: percent growth inhibition of drug alone vs DMSO control; higher = more growth inhibition; conditions: antibiotic (0.125x MIC): none (0.1% DMSO)
# [2] = test system: Klebsiella pneumoniae NCTC-13439; experiment: as above; conditions: antibiotic (0.125x MIC): none (0.1% DMSO)
# [3] = test system: Klebsiella pneumoniae KPC-119; experiment: percent growth inhibition of drug + antibiotic vs DMSO control; higher = more growth inhibition
# [4] = test system: Klebsiella pneumoniae NCTC-13439; experiment: as above
# [5] = test system: Escherichia coli ATCC BAA-2469; experiment: as above; conditions: antibiotic (0.125x MIC): gentamicin
# Protocol: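 Prestwick drugs tested at 20 uM and 7 uM with an antibiotic at 0.125x MIC (16 mg/L when MIC >128 mg/L) against E. coli ATCC BAA-2469 (NDM-1) in CAMHB, 384-well plates, duplicate runs. Percent growth inhibition was computed from OD600 (24 h minus 0 h) relative to DMSO wells. Drug + DMSO-only wells are also given. […]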
# [6] = antibiotic (0.125x MIC): colistin, 7 µM
# [7] = antibiotic (0.125x MIC): colistin, 20 µM
# [8] = antibiotic (0.125x MIC): gentamicin, 7 µM
# [9] = antibiotic (0.125x MIC): gentamicin, 20 µM
# [10] = antibiotic (0.125x MIC): meropenem, 20 µM
# [11] = antibiotic (0.125x MIC): ciprofloxacin, 7 µM
# [12] = antibiotic (0.125x MIC): tigecycline, 20 µM
# [13] = antibiotic (0.125x MIC): tigecycline, 7 µM
# [14] = antibiotic (0.125x MIC): meropenem, 7 µM
# [15] = antibiotic (0.125x MIC): ciprofloxacin, 20 µM
smiles,measurement,setting,value
CO[C@H]1/C=C/O[C@@]2(C)Oc3c(C)c(O)c4c(c3C2=O)C2=NC3(CCN(CC(C)C)CC3)NC2=C(NC(=O)/C(C)=C\C=C\[C@H](C)[C@H](O)[C@@H](C)[C@@H](O)[C@@H](C)[C@H](OC(C)=O)[C@@H]1C)C4=O [Rifabutin],percent growth inhibition of drug alone,[1]; 7 µM,8.64 ± 2.6%
same,percent growth inhibition of drug alone,[1]; 20 µM,73.8 ± 3.7%
same,percent growth inhibition of drug alone,[2]; 7 µM,5.74 ± 2.1%
same,percent growth inhibition,[3]; [6],97.8 ± 1.9%
same,percent growth inhibition,[3]; [7],98.1 ± 2.2%
same,percent growth inhibition,[3]; [8],41.8 ± 7%
same,percent growth inhibition,[3]; [9],99.4 ± 0.45%
same,percent growth inhibition,[3]; [10],99.645 ± 0.017%
same,percent growth inhibition,[4]; [11],21.5 ± 7.5%
same,percent growth inhibition,[4]; [12],30.9 ± 7.2%
NC[C@@H]1O[C@H](O[C@H]2[C@@H](O)[C@H](O[C@@H]3[C@@H](O)[C@H](N)C[C@H](N)[C@H]3O[C@H]3O[C@H](CO)[C@@H](O)[C@H](O)[C@H]3N)O[C@@H]2CO)[C@H](N)[C@@H](O)[C@@H]1O [Paromomycin sulfate],percent growth inhibition of drug alone,[1]; 7 µM,-0.033 ± 0.073%
same,percent growth inhibition of drug alone,[1]; 20 µM,41.3 ± 0.58%
same,percent growth inhibition of drug alone,[2]; 7 µM,11.4 ± 2.6%
same,percent growth inhibition of drug alone,[2]; 20 µM,43.7 ± 12%
same,percent growth inhibition,[3]; [6],12.7 ± 6.7%
same,percent growth inhibition,[3]; [8],8.59 ± 1.5%
same,percent growth inhibition,[4]; [13],6.3 ± 3%
OCCOCCN1CCN(C2=Nc3ccccc3Sc3ccccc32)CC1 [Quetiapine hemifumarate],percent growth inhibition of drug alone,[1]; 7 µM,-3.12 ± 4%
same,percent growth inhibition of drug alone,[1]; 20 µM,-3.25 ± 2.9%
same,percent growth inhibition of drug alone,[2]; 7 µM,-15.6 ± 19%
same,percent growth inhibition of drug alone,[2]; 20 µM,-5.29 ± 6.1%
same,percent growth inhibition,[3]; [7],-8.06 ± 1.8%
same,percent growth inhibition,[4]; [13],-9.2 ± 16%
same,percent growth inhibition,[4]; [12],-7.45 ± 10%
CC1=C(/C=C/C(C)=C/C=C/C(C)=C/C(=O)O)C(C)(C)CCC1 [Retinoic acid],percent growth inhibition of drug alone,[1]; 7 µM,1.08 ± 2.4%
same,percent growth inhibition of drug alone,[1]; 20 µM,0.222 ± 2%
same,percent growth inhibition,[3]; [7],-10.3 ± 2.1%
CC(=O)OC[C@H]1O[C@@H]([S-])[C@H](OC(C)=O)[C@@H](OC(C)=O)[C@@H]1OC(C)=O.CCP(CC)CC.[Au+] [Auranofin],percent growth inhibition of drug alone,[1]; 7 µM,10 ± 0.89%
same,percent growth inhibition of drug alone,[1]; 20 µM,50.22 ± 0.3%
same,percent growth inhibition of drug alone,[2]; 7 µM,9.98 ± 8.3%
same,percent growth inhibition of drug alone,[2]; 20 µM,22.6 ± 13%
same,percent growth inhibition,[3]; [6],101 ± 3.5%
same,percent growth inhibition,[3]; [7],96.14 ± 0.42%
same,percent growth inhibition,[3]; [8],33.2 ± 9.4%
same,percent growth inhibition,[3]; [9],99.78 ± 0.2%
same,percent growth inhibition,[3]; [14],98.3 ± 1.4%
same,percent growth inhibition,[3]; [10],99.5 ± 0.13%
same,percent growth inhibition,[4]; [11],10.8 ± 5.5%
Nc1nnc(-c2cccc(Cl)c2Cl)c(N)n1 [Lamotrigine],percent growth inhibition,[5]; 7 µM,7.06 ± 4.8%
Clc1cccc(Cl)c1NC1=NCCN1 [Clonidine hydrochloride],percent growth inhibition,[5]; 20 µM,-0.49 ± 2.6%
Oc1c(Cl)cc(Cl)c(Cl)c1Cc1c(O)c(Cl)cc(Cl)c1Cl [Hexachlorophene],percent growth inhibition of drug alone,[1]; 7 µM,0.779 ± 4.2%
same,percent growth inhibition of drug alone,[1]; 20 µM,18.8 ± 7.5%
same,percent growth inhibition,[3]; [6],4.52 ± 2.5%
C=C1c2c(Cl)ccc(O)c2C(=O)C2=C(O)[C@]3(O)C(=O)C(C(N)=O)=C(O)[C@@H](N(C)C)[C@@H]3[C@@H](O)[C@H]12.O=C(O)c1cc(S(=O)(=O)O)ccc1O [Meclocycline sulfosalicylate],percent growth inhibition of drug alone,[1]; 7 µM,2.09 ± 6.8%
same,percent growth inhibition of drug alone,[1]; 20 µM,7.24 ± 1.1%
same,percent growth inhibition,[3]; [7],10.3 ± 2.3%
Cc1cccc(C)c1NC(=O)C1CCCCN1C (configuration not stated) [Mepivacaine hydrochloride],percent growth inhibition,[5]; 20 µM,1.04 ± 3.1%
CO/N=C(\C(=O)N[C@@H]1C(=O)N2C(C(=O)O)=C(COC(C)=O)CS[C@H]12)c1csc(N)n1 [Cefotaxime sodium salt],percent growth inhibition of drug alone,[1]; 7 µM,4.98 ± 2%
same,percent growth inhibition of drug alone,[1]; 20 µM,37.8 ± 0.86%
same,percent growth inhibition,[3]; [8],29.3 ± 2.3%
CC[C@H]1OC(=O)[C@H](C)[C@@H](O[C@H]2C[C@@](C)(OC)[C@@H](O)[C@H](C)O2)[C@H](C)[C@@H](O[C@@H]2O[C@H](C)C[C@H](N(C)C)[C@H]2O)[C@](C)(O)C[C@@H](C)CN(C)[C@H](C)[C@@H](O)[C@]1(C)O [Azithromycin],percent growth inhibition of drug alone,[1]; 7 µM,5.21 ± 1.8%
same,percent growth inhibition of drug alone,[1]; 20 µM,21.1 ± 1%
same,percent growth inhibition of drug alone,[2]; 7 µM,55.2 ± 6.6%
same,percent growth inhibition of drug alone,[2]; 20 µM,74.4 ± 19%
same,percent growth inhibition,[3]; [6],40.9 ± 12%
same,percent growth inhibition,[3]; [7],98.78 ± 0.7%
same,percent growth inhibition,[4]; [11],44.5 ± 5.6%
same,percent growth inhibition,[4]; [15],99.666 ± 0.042%
same,percent growth inhibition,[4]; [13],64.2 ± 2.8%
O=c1[nH]c(=O)n([C@H]2C[C@H](O)[C@@H](CO)O2)cc1F [Floxuridine],percent growth inhibition of drug alone,[1]; 7 µM,34.2 ± 2.8%
same,percent growth inhibition of drug alone,[1]; 20 µM,92.8 ± 5.4%
same,percent growth inhibition of drug alone,[2]; 7 µM,43.4 ± 0.88%
same,percent growth inhibition of drug alone,[2]; 20 µM,99.63 ± 0.17%
same,percent growth inhibition,[3]; [7],98.9 ± 1.5%
same,percent growth inhibition,[3]; [14],89.6 ± 10%
same,percent growth inhibition,[3]; [10],98.5 ± 1.4%
same,percent growth inhibition,[4]; [11],64.6 ± 15%
same,percent growth inhibition,[4]; [15],99.05 ± 0.42%
CO[C@@]1(NC(=O)CSCC#N)C(=O)N2C(C(=O)O)=C(CSc3nnnn3C)CS[C@@H]21 [Cefmetazole sodium salt],percent growth inhibition of drug alone,[1]; 7 µM,2.72 ± 1.2%
same,percent growth inhibition of drug alone,[1]; 20 µM,32.6 ± 2.3%
same,percent growth inhibition,[3]; [8],3.52 ± 6.6%
O=C(O)c1cn(-c2ccc(F)cc2)c2cc(N3CCNCC3)c(F)cc2c1=O [Sarafloxacin],percent growth inhibition of drug alone,[1]; 7 µM,56.9 ± 1.9%
same,percent growth inhibition of drug alone,[1]; 20 µM,98.9 ± 1.1%
same,percent growth inhibition of drug alone,[2]; 7 µM,19.6 ± 1.8%
same,percent growth inhibition of drug alone,[2]; 20 µM,98.4 ± 1.6%
same,percent growth inhibition,[3]; [8],99.81 ± 0.1%
same,percent growth inhibition,[3]; [9],99.82 ± 0.22%
same,percent growth inhibition,[3]; [14],99.613 ± 0.042%
same,percent growth inhibition,[3]; [10],83.6 ± 19%
same,percent growth inhibition,[4]; [11],59.24 ± 0.15%
same,percent growth inhibition,[4]; [15],99.59 ± 0.23%
same,percent growth inhibition,[4]; [13],50 ± 14%
same,percent growth inhibition,[4]; [12],99.57 ± 0.39%
CCN1CCCC1CNC(=O)c1cc(S(N)(=O)=O)ccc1OC (configuration not stated) [Sulpiride],percent growth inhibition of drug alone,[1]; 7 µM,-2.88 ± 3.1%
same,percent growth inhibition of drug alone,[1]; 20 µM,-3.73 ± 0.65%
same,percent growth inhibition,[3]; [7],-7.13 ± 1.4%
CCCCCCCCCCCCCCCC[N+](C)(C)CCN(Cc1ccc(OC)cc1)c1ncccn1 [Thonzonium bromide],percent growth inhibition of drug alone,[1]; 7 µM,-1.94 ± 3.1%
same,percent growth inhibition of drug alone,[1]; 20 µM,2.72 ± 1.4%
same,percent growth inhibition,[3]; [7],98.2 ± 3.1%
CC1CS(=O)(=O)CCN1/N=C/c1ccc([N+](=O)[O-])o1 (configuration not stated) [Nifurtimox],percent growth inhibition,[5]; 20 µM,2.95 ± 0.97%
CC(=O)c1ccc2c(c1)N(CCCN1CCC(CCO)CC1)c1ccccc1S2 [Piperacetazine],percent growth inhibition,[5]; 7 µM,2.86 ± 2.4%
O=C1OCCN1/N=C/c1ccc([N+](=O)[O-])o1 [Furazolidone],percent growth inhibition of drug alone,[1]; 7 µM,18.3 ± 1.2%
same,percent growth inhibition of drug alone,[1]; 20 µM,39.8 ± 1.6%
same,percent growth inhibition of drug alone,[2]; 7 µM,17.5 ± 3%
same,percent growth inhibition of drug alone,[2]; 20 µM,49.8 ± 1.5%
same,percent growth inhibition,[3]; [6],96.1 ± 7%
same,percent growth inhibition,[3]; [7],99.62 ± 0.88%
same,percent growth inhibition,[3]; [8],17.8 ± 1.7%
same,percent growth inhibition,[3]; [9],99.78 ± 0.13%
same,percent growth inhibition,[4]; [11],17 ± 1.2%
same,percent growth inhibition,[4]; [15],99.97 ± 0.19%
same,percent growth inhibition,[4]; [13],26.3 ± 2.4%
